Among all 5,500 compounds or so, about 2,000 (36%) were called active. Inconclusive results (about 18%) are left out. Rule as the data show it: active = normalized growth mostly below about 0.91 (no sharp cut-off); inconclusive = no clear call, values can overlap the other calls; inactive = mostly above about 0.92. The list shows a part of the results.
Assay: chemical genetic growth profiling, strain panel (AID 1159580);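 also: tested at 20 µM; growth read once vehicle control cultures reached saturation at 30 °C; 1 = growth at the plate median or of vehicle wells; lower values mean less growth of the strain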
Details: growth OD

Measured: normalized growth

CC[C@H](CCC(C)[C@H]1CCC2C3CCC4C[C@@H](O)CC[C@]4(C)C3CC[C@@]21C)C(C)C (stereo partly drawn)
inactive: S. cerevisiae deletion strains, locus YKL009W, strain mrt4, active compounds read low 1.02 | S. cerevisiae deletion strains, locus YKL068W, active compounds read low 1.01 | S. cerevisiae deletion strains, locus YKL085W, strain MDH1 (second series), active compounds read low 1.01 | S. cerevisiae deletion strains, locus YKL085W, strain MDH1, active compounds read low 1.01 | S. cerevisiae deletion strains, locus YKL160W, strain elf1, active compounds read low 1.02 | S. cerevisiae deletion strains, locus YKR001C, strain vps1, active compounds read low 1.04 | S. cerevisiae deletion strains, locus YKR026C, strain gcn3, active compounds read low 0.988 | S. cerevisiae deletion strains, locus YKR091W, strain srl3, active compounds read low 0.992 | S. cerevisiae deletion strains, locus YLL001W, strain dnm1, active compounds read low 1.01 | S. cerevisiae deletion strains, locus YLL026W, active compounds read low 0.991 | S. cerevisiae deletion strains, locus YLL041C, strain sdh2, active compounds read low 0.969 | S. cerevisiae deletion strains, locus YLR027C, strain aat2, active compounds read low 0.987 | S. cerevisiae deletion strains, locus YLR039C, strain RIC1, active compounds read low 0.995 | S. cerevisiae deletion strains, locus YLR058C, strain SHM2, active compounds read low 1.01 | S. cerevisiae deletion strains, locus YLR102C, strain apc9, active compounds read low 1.01 | S. cerevisiae deletion strains, locus YLR113W, strain HOG1, active compounds read low 0.991 | S. cerevisiae deletion strains, locus YLR221C, strain rsa3, active compounds read low 1.03 | S. cerevisiae deletion strains, locus YLR258W, strain gsy2, active compounds read low 0.988 | S. cerevisiae deletion strains, locus YLR262C, strain YPT6 (second series), active compounds read low 0.97 | S. cerevisiae deletion strains, locus YLR262C, strain YPT6, active compounds read low 1.02 | S. cerevisiae deletion strains, locus YLR268W, strain sec22, active compounds read low 1.02 | S. cerevisiae deletion strains, locus YLR320W, strain mms22, active compounds read low 1.02 | S. cerevisiae deletion strains, locus YLR330W, strain CHS5, active compounds read low 1.01 | S. cerevisiae deletion strains, locus YLR342W, strain FKS1 (second series), active compounds read low 1.01 | S. cerevisiae deletion strains, locus YLR342W, strain FKS1, active compounds read low 0.978 | S. cerevisiae deletion strains, locus YLR357W, strain rsc2, active compounds read low 0.98 | S. cerevisiae deletion strains, locus YLR370C, strain arc18, active compounds read low 0.98 | S. cerevisiae deletion strains, locus YLR371W, strain rom2, active compounds read low 1.01 | S. cerevisiae deletion strains, locus YLR384C, strain iki3, active compounds read low 0.986 | S. cerevisiae deletion strains, locus YLR418C, strain cdc73, active compounds read low 1 | S. cerevisiae deletion strains, locus YML016C, strain PPZ1, active compounds read low 1.01 | S. cerevisiae deletion strains, locus YML032C, strain rad52, active compounds read low 1.01 | S. cerevisiae deletion strains, locus YML120C, strain ndi1, active compounds read low 0.989 | S. cerevisiae deletion strains, locus YML124C, strain tub3, active compounds read low 1.01 | S. cerevisiae deletion strains, locus YMR058W, strain fet3, active compounds read low 0.967 | S. cerevisiae deletion strains, locus YMR078C, strain ctf18, active compounds read low 1.01 | S. cerevisiae deletion strains, locus YMR125W, strain sto1, active compounds read low 0.969 | S. cerevisiae deletion strains, locus YMR129W, active compounds read low 0.982 | S. cerevisiae deletion strains, locus YMR205C, strain PFK2, active compounds read low 1.01 | S. cerevisiae deletion strains, locus YMR223W, strain ubp8, active compounds read low 0.988 | S. cerevisiae deletion strains, locus YMR231W, strain pep5, active compounds read low 0.975 | S. cerevisiae deletion strains, locus YMR263W, strain SAP30, active compounds read low 1.01 | S. cerevisiae deletion strains, locus YMR307W, strain GAS1, active compounds read low 0.973 | S. cerevisiae deletion strains, locus YNL067W, strain RPL9B, active compounds read low 1 | S. cerevisiae deletion strains, locus YNL071W, strain lat1, active compounds read low 0.974 | S. cerevisiae deletion strains, locus YNL153C, strain GIM3, active compounds read low 1 | S. cerevisiae deletion strains, locus YNL183C, strain NPR1, active compounds read low 0.974 | S. cerevisiae deletion strains, locus YNL209W, strain ssb2, active compounds read low 1 | S. cerevisiae deletion strains, locus YNL233W, strain BNI4, active compounds read low 1 | S. cerevisiae deletion strains, locus YNL248C, strain rpa49, active compounds read low 0.975 | S. cerevisiae deletion strains, locus YNL250W, strain rad50, active compounds read low 1 | S. cerevisiae deletion strains, locus YNL271C, strain bni1, active compounds read low 1.01 | S. cerevisiae deletion strains, locus YNL298W, strain CLA4, active compounds read low 1.02 | S. cerevisiae deletion strains, locus YNL307C, strain MCK1, active compounds read low 1.01 | S. cerevisiae deletion strains, locus YNL322C, strain KRE1 (second series), active compounds read low 0.982 | S. cerevisiae deletion strains, locus YNL322C, strain KRE1, active compounds read low 1 | S. cerevisiae deletion strains, locus YNR049C, strain mso1, active compounds read low 0.984 | S. cerevisiae deletion strains, locus YNR052C, strain pop2, active compounds read low 1.02 | S. cerevisiae deletion strains, locus YOL012C, strain htz1 0.67 | S. cerevisiae deletion strains, locus YOL147C, strain pex11, active compounds read low 1 | S. cerevisiae deletion strains, locus YOR001W, strain rrp6, active compounds read low 0.949 | S. cerevisiae deletion strains, locus YOR061W, strain CKA2, active compounds read low 1.02 | S. cerevisiae deletion strains, locus YOR069W, strain VPS5, active compounds read low 1.01 | S. cerevisiae deletion strains, locus YOR070C, strain gyp1, active compounds read low 1.02 | S. cerevisiae deletion strains, locus YOR080W, strain dia2, active compounds read low 0.988 | S. cerevisiae deletion strains, locus YOR083W, strain WHI5, active compounds read low 1.03 | S. cerevisiae deletion strains, locus YOR106W, strain vam3, active compounds read low 0.998 | S. cerevisiae deletion strains, locus YOR136W, strain idh2, active compounds read low 1.01 | S. cerevisiae deletion strains, locus YOR144C, strain elg1, active compounds read low 1.01 | S. cerevisiae deletion strains, locus YOR184W, strain ser1, active compounds read low 1.02 | S. cerevisiae deletion strains, locus YOR231W, strain MKK1, active compounds read low 1.01 | S. cerevisiae deletion strains, locus YOR265W, strain rbl2, active compounds read low 1.02 | S. cerevisiae deletion strains, locus YOR270C, strain vph1, active compounds read low 0.979 | S. cerevisiae deletion strains, locus YOR290C, strain snf2, active compounds read low 0.995 | S. cerevisiae deletion strains, locus YOR316C, strain cot1, active compounds read low 1.01 | S. cerevisiae deletion strains, locus YPL051W, strain arl3, active compounds read low 0.995 | S. cerevisiae deletion strains, locus YPL055C, strain LGE1, active compounds read low 1 | S. cerevisiae deletion strains, locus YPL078C, strain atp4, active compounds read low 0.989 | S. cerevisiae deletion strains, locus YPL106C, strain sse1, active compounds read low 0.994 | S. cerevisiae deletion strains, locus YPL240C, strain hsp82, active compounds read low 0.987 | S. cerevisiae deletion strains, locus YPL241C, strain CIN2, active compounds read low 1 | S. cerevisiae deletion strains, locus YPL256C, strain CLN2, active compounds read low 1.02 | S. cerevisiae deletion strains, locus YPR119W, strain clb2, active compounds read low 1.01 | S. cerevisiae deletion strains, locus YPR141C, strain kar3, active compounds read low 1.01 | S. cerevisiae deletion strains, locus YPR163C, strain tif3, active compounds read low 1.01 | S. cerevisiae deletion strains, locus YPR167C, strain met16, active compounds read low 1 | S. cerevisiae deletion strains, strain wtn01, active compounds read low 1.02 | S. cerevisiae strains, strain wild type, active compounds read low 1.01

— PubChem BioAssay AID1159580 (chemical genetic matrix, 2015)
